Assay outcomes from PubChem.
Only some compounds are listed: those with a hit (about 19% of all), similar ones and a draw of the others.
IL-1B inflam inh – qHTS for Inhibitors of Inflammasome Signaling: IL-1-beta AlphaLISA Primary Screen | THP-1 LPS/ATP IL-1B secretion, AlphaLISA, 16 h; hits give low values | activity change, % at 57.5 µM | 360,000 tested, 4.7% active; in the data active = activity change below about -50%; inconclusive = mostly about -30% to -49%; also: % is scaled to controls: 0 for no effect and ±100 for the full control effect
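Secreted IL-1B measured by AlphaLISA bead assay after 16 h compound exposure of THP-1 cells; compounds (final up to 57.5 uM) added 1 h before LPS (250 ng/mL) and ATP (1.25 mM) stimulation; lower signal means less secretion.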
SW480 rerep – A quantitative high throughput screen for small molecules that induce DNA re-replication in SW480 colon adenocarcinoma cells. AID 624297, 2012. Potency, µM (highest dose often 46.1 µM), without a hit: top-dose re-replication activation, hits mostly activators. SW480 DNA re-replication, Hoechst DNA content imaging, 48 h. 340,000 tested, 1.8% active; also: potency is read from the fitted curve at half-maximal effect; % of control where 0% means no effect; nearly all actives have a fitted effect of over 55% in size
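Compounds, transferred as 23 nL by pin tool, were incubated with cells for 48 hr; DNA content per nucleus was then quantified by Hoechst staining and fluorescence plate imaging.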
TDP1 cell noCPT – qHTS for Inhibitors of human tyrosyl-DNA phosphodiesterase 1 (TDP1): qHTS in cells in absence of CPT; 420,000 tested, 15% active; DT40 Tdp1-/- hTDP1 cells, no CPT, ATP luminescence, 48 h; Potency, µM (series often up to 46.2 µM), inactives show top-dose activity change, negative = growth inhibition, hits mostly inhibitors; also: potency is read from the fitted curve at half-maximal effect; % is scaled to controls: 0 for no effect and ±100 for the full control effect; nearly all actives have a fitted effect of over 55% in size
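A cellular qHTS used chicken DT40 cells lacking endogenous Tdp1 but carrying stably transfected human TDP1. Compounds were applied without camptothecin, and cell growth kinetics were judged by ATP-dependent luminescence after ≥48 hr.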
TDP1 cell CPT – qHTS for Inhibitors of human tyrosyl-DNA phosphodiesterase 1 (TDP1): qHTS in cells in presence of CPT; chicken DT40 Tdp1-/-;hTDP1 cells + 20 nM CPT, ATP luminescence, 48 h; Potency, µM (top dose mostly 46.2 µM), for the others: top-dose activity change, negative = growth inhibition, usual class: inhibitors; 420,000 tested, 12% active; AID 686979, 2013; also: potency is read from the fitted curve at half-maximal effect; % is scaled to controls: 0 for no effect and ±100 for the full control effect; nearly all actives have a fitted effect of over 55% in size
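Cell growth measured by CellTiter-Glo luminescence after a minimum 48 h, 37 C compound exposure with 20 nM CPT in Tdp1-knockout DT40 cells stably expressing hTDP1, seeded 400/well; qHTS titration format.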
Chronic BCR inh – qHTS Assay to Find Inhibitors of Chronic Active B-Cell Receptor Signaling; ABC-DLBCL IkBa-CBG/CBR reporter, luminescence ratio, 4 h; 340,000 tested, 0.05% active; AID 493014, 2011; Potency, µM (titrated, usually from 46.1 µM), for inactives: at the top dose activity change, negative = inhibition, most hits filed as inhibitors; active = well fitted inhibition curve with a large enough effect in the signal ratio, with a control signal flat, not every such curve was filed as active; inconclusive = small, poorly fitted or top-dose-only effect, or effect the other way, or a change in a side signal; the % refers to the signal ratio;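 also: potency is read from the fitted curve at half-maximal effect; plate controls were basal doxycycline-induced cells for no effect and cells given 10 µM MG132 for full effect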
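Cell line TMD8 (human ABC DLBCL), stably expressing tet-inducible CBG68-IkBa fusion and CBR; IMDM/0.5% FBS; cpd up to 46 uM; dox induction, 4 h, 37C/5% CO2; dual luminescence; green/red ratio; MG132 control.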
MCF10A rerep – A quantitative high throughput screen for small molecules that induce DNA re-replication in MCF 10a normal breast cells; MCF 10A DNA re-replication, Hoechst nuclear intensity, 48 h; Potency, µM (top dose mostly 46.1 µM), without a hit: at the top dose activity, positive = re-replication, usual class: activators; 350,000 tested, 2.9% active; also: potency is read from the fitted curve at half-maximal effect; % of control where 0% means no effect; nearly all actives have a fitted effect of over 50% in size
Numbers without * were called inactive; ? = inconclusive; . = no result given; [ ] = another dose, or the depositor's remark. Unless noted, calls follow the shape of the dose curve; as a rule, active = well fitted curve in the direction sought with a large enough effect; inconclusive = small, poorly fitted or top-dose-only effect, or another doubt; inactive = no such curve, though single readings can be large; an effect the other way counts as inactive or inconclusive.

SMILES	IL-1B inflam inh	SW480 rerep	TDP1 cell noCPT	TDP1 cell CPT	Chronic BCR inh	MCF10A rerep
O=C(NCCc1ccc(O)cc1)c1[nH]c(C(F)(F)F)nc1-c1ccccc1	13	.	-12%	?	.	.
COc1ccc(NC(=O)c2c(NCc3cccc(OC)c3)sc3c2CCCC3)cc1	.	.	23µM*	?	?	.
CCCCOC(=O)c1ccc(NC(=O)C(=O)NCCN(C)C)cc1	-14	2%	21µM*	?	?	0%
O=C(Nc1ccc(Cl)cc1)C1C2C=CC3(O2)C1C(=O)N(CCCN1CCCCC1)C3C(=O)NC1CCCCC1 (stereo not drawn)	8	3%	1%	-19%	-4%	-7%
CN(C)c1ccc(/C=C/c2ccc3ccccc3[n+]2C)cc1	-107*	2.3µM*	0.13µM*	0.16µM*	?	?
C[C@]12C(=O)N(c3cccc(Cl)c3)C(=O)N1[C@@H]1c3ccccc3OC[C@@H]1[C@H]2c1ccccc1	-8	-3%	12µM*	15µM*	1%	6%
Cc1ccc(S(=O)(=O)c2nc(-c3ccc(F)cc3)oc2SCC(N)=O)cc1	0	-1%	-9%	0%	0%	1%
COc1ccc(CCN2CCCn3c2nc2c3c(=O)[nH]c(=O)n2C)cc1OC	54	?	7.3µM*	26µM*	?	?
Cc1ccc2c(=O)cc(C(=O)Nc3ccc(S(=O)(=O)N4CCCCCC4)cc3)oc2c1C	.	.	15µM*	?	.	.
CCN(CC(=O)Nc1c(F)cccc1F)C(=O)c1ccc(N2CCCC2=O)cc1	4	-33%	-1%	5%	-2%	15%
COc1ccc(C(=O)c2c(C)oc3ccc(O)c(CN4CCOCC4)c23)cc1	1	2%	18µM*	?	-2%	16%
CC(=O)N1CCc2cc(S(=O)(=O)CCC(=O)N(C)c3cc(C)ccc3C)ccc21	16	-4%	-7%	-23%	7%	0%
Cc1ccc(Nc2nc(N3CCOCC3)nc(N3CCOCC3)n2)cc1C	-60*	-8%	13µM*	13µM*	?	?
COc1ccc(NC(=O)c2ccco2)cc1NC(=O)c1ccco1	-3	2%	-8%	-20%	?	2%
COc1ccc(/C=C2\CCc3ccccc3C2=O)cc1Cn1nc(C)cc1C	-51*	?	?	?	10%	?
O=S(=O)(c1cccc2nsnc12)N1CCCCC1	6	29%	1%	-2%	-4%	17%
Cc1ccccc1CNC(=O)COc1ccccc1	0	4%	1%	-21%	-9%	?
COc1ccccc1NCCC(=O)OCC(=O)NC1CCCCCC1	-13	-10%	-4%	-7%	-5%	-2%
CCO/C(=C/c1sc2ccc(OC)cc2[n+]1CCCS(=O)(=O)[O-])CC	0	-16%	3%	4%	2%	4%
COc1ccc(NC(=O)c2cccc(-n3c(C)ccc3C)c2)c(OC)c1	-61*	?	26µM*	?	?	?
O=C(CCl)N(O)c1ccc(C=Cc2ccccc2)cc1	-77*	?	0.21µM*	0.13µM*	.	?
CCOc1cc(NC(=O)c2ccco2)c(OCC)cc1NC(=O)c1cc(OC)c(OC)c(OC)c1	-8	?	?	?	8%	?
O=C(COc1ccccc1)NCC(c1ccco1)N1CCN(c2ccc(F)cc2)CC1 (stereo not drawn)	-54*	?	?	?	?	-1%
CCc1cc(=O)oc2c(C)c3c(cc12)CN(CCc1ccccc1OC)CO3	.	.	21µM*	-41%	.	.
CC(C)N1C(=O)/C(=C\c2nc3ccccc3c(=O)n2-c2ccccc2)c2ccccc21	-106*	2.9µM*	16µM*	23µM*	?	?
SMILES	IL-1B inflam inh	SW480 rerep	TDP1 cell noCPT	TDP1 cell CPT	Chronic BCR inh	MCF10A rerep
CCN(CC)c1ccc2c(C)c(CN3CCOCC3)c(=O)oc2c1	-21	21µM*	?	?	-3%	5.8µM*
Cc1cc(C)cc(NC(=S)NCCSc2ccc(Cl)cc2)c1	-202*	0%	21µM*	?	1%	21µM*
CC(C)CN1CCC(C(=O)NC(c2ccc(F)cc2)c2ccc3ccccc3n2)CC1 (stereo not drawn)	?	.	23µM*	?	.	.
COc1cccc(NC(=O)CSc2nccn2C2CCCC2)c1	.	.	?	0%	4%	.
CCCCCC(=O)N1C[C@H](n2cc(COC(=O)c3ccccc3)nn2)[C@@H](O)C[C@@H]1c1ccc(OC)cc1	-4	.	?	21µM*	.	.
COc1ccc(CCn2c(C)cc(C(=O)CSc3nnc(N)s3)c2C)cc1	-10	-1%	?	?	-13%	13%
CCCn1c(CCC(=O)Nc2cccc(CC)c2)nc2cccnc21	.	.	?	16µM*	.	.
Brc1ccccc1OCCOCCOc1cccc2cccnc12	-24	12%	?	?	?	-4%
CC1(C)SC(=S)N(/N=C/c2ccc(O)cc2)C1N(O)C(=O)Nc1ccc([N+](=O)[O-])cc1 (stereo not drawn)	-6	5%	?	23µM*	1%	17%
CCN1C(=O)[C@H]2[C@@H](c3ccc(C)cc3)N[C@]3(CCCN(Cc4ccc(C)cc4)C3=O)[C@H]2C1=O	?	.	3%	?	.	.
CCC(C)c1ccc(S(=O)(=O)N2CCN(c3ccccn3)CC2)cc1 (stereo not drawn)	4	-1%	-24%	-12%	0%	?
Cc1ccc(-n2nnnc2SCC(=O)c2cc(C)n(-c3cc(C)on3)c2C)c(C)c1	-9	?	23µM*	23µM*	0%	?
NC(=O)CC(NC(=O)c1ccc(Br)cc1)c1ccc(NC2CCCCCCC2)c([N+](=O)[O-])c1 (stereo not drawn)	?	-7%	16µM*	16µM*	-1%	-23%
Cc1noc(C)c1C(=O)N1CCC2(CCCN(C(c3ccccc3)c3ccccc3)C2)CC1	.	.	23µM*	?	.	.
COc1cccc(C#Cc2c(C=O)n(C)c3ccccc23)c1	35	2.3µM*	16µM*	16µM*	?	?
CCOc1ccccc1NC(=O)Cn1nnc(C(=O)NCc2ccc3c(c2)OCO3)c1N	30	?	2.6µM*	4.1µM*	?	4.6µM*
O=C(NCCOc1ccccc1)c1cc(C(=O)NCCOc2ccccc2)cc([N+](=O)[O-])c1	-11	?	18µM*	?	?	13%
CCOC(=O)C1=CN(Cc2cccc(F)c2)S(=O)(=O)N(CC)C1c1ccccc1 (stereo not drawn)	-16	?	?	?	-8%	-43%
CC(C)Cc1nc2cc(NS(=O)(=O)N(C)C)cc(C(=O)N3CCSCC3)c2n1C	.	.	2%	-3%[9.04 µM]	.	.
